According to PubChem BioAssay (NCI):
Compounds without any hit were thinned out: in the full panel of roughly 83,000, 20% have a hit.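 Values shown are percent growth following 48 h exposure of cells in 96-well plates to a single concentration of compound; below 10 was considered active.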 A number with no mark means an inactive call. Calls of active or inactive are those of the source.

tested on: TK-10 renal; assay: NCI-60 one-dose screen, 48 h (100 = growth as untreated, 0 = no growth, -100 = all killed); settings: 10 µM unless noted

| SMILES | growth |
| --- | --- |
| CC1(C)OC2COC3(C(=O)O)OC(C)(C)OC3C2O1 (stereo unspecified) | 94.7% |
| Cc1ccc(Cn2c(-c3cccs3)nc3ccccc32)cc1 | 89.8% |
| COc1cc2c(cc1OC)C1(C)N(CC2)C(=O)OC1(C)C (stereo unspecified) | 102% |
| Cc1cc(-c2ccccc2)c(C)n1Cc1ccc(Cl)cc1 | 76.6% |
| CCN(Cc1ccccc1)c1ccc(SC#N)cc1 | 102% |
| O=C1Nc2ccc(Br)cc2C1=N/C=c1\[nH]c(=O)/c(=C/c2ccc(Cl)cc2)s1 | 101% |
| COc1ccc(-c2nc(-c3ccccc3)c(-c3ccccc3)n2C2CC2)cc1OC1CCCCC1 | 92.3% |
| CC(=O)Nc1ccc(S(=O)(=O)N2C(=O)CCC2C(=O)Nc2ccccc2)cc1 (stereo unspecified) | 27.5% |
| COc1cc(CNC(=O)CCSc2nc3ccccc3c(=O)n2Cc2cc(OC)c(OC)c(OC)c2)cc(OC)c1OC | 62% |
| O=C(CN1CCN(c2cc3c(cc2F)c(=O)c(C(=O)O)cn3C2CC2)CC1)Nc1ccc(C(=O)/C=C/c2ccccc2)cc1 | 39.9% |
| CC(C)N(Cc1ccc(CN(C(=O)CCl)C(C)C)cc1)C(=O)CCl | 70.5% |
| COc1ccc(/C=C/c2cc(N3CCOCC3)c3cc(F)c(F)cc3n2)cc1OC | 31.9% |
| COc1cccc(-n2cc(-c3nc(Cl)c4ccccc4n3)nn2)c1 | 105% |
| CCNC(=O)C1CCCN1C(=O)C(CCCN=C(N)N)NC(=O)C(CC(C)C)NC(=O)C(CC(C)C)NC(=O)C(Cc1ccc(O)cc1)NC(=O)C(CO)NC(=O)C(Cc1c[nH]c2ccccc12)NC(=O)C(Cc1cnc[nH]1)NC(=O)C1CCC(=O)N1 (stereo unspecified) | 110% |
| Nc1c(C(=O)Nc2cccc(Cl)c2Cl)sc2nc3c(cc12)C(=O)CCC3 | 81.9% |
| COc1cc(C2C=C(C)N=C3SC(C)=NN32)cc(OC)c1OC (stereo unspecified) | 102% |
| Nc1c(C(=O)Nc2cccc(C(F)(F)F)c2)sc2nc3c(cc12)CCCCCC3 | 5% (active) |
| O=Nc1c(-c2c(O)[nH]c3ccc([N+](=O)[O-])cc23)[nH]c2ccc(O)cc12 | 49.9% |
| c1cc(-c2ccc3c(c2)OCO3)n2nccc2n1 | 104% |

| SMILES | growth |
| --- | --- |
| Nc1c(C(=O)Nc2cccc([N+](=O)[O-])c2)sc2nc3c(cc12)C(O)CCC3 (stereo unspecified) | 76.6% |
| CCn1cc(C(=O)O)c(=O)c2cc(F)c(N3CCN(S(=O)(=O)c4ccc(Cl)cc4Cl)CC3)cc21 | 12.4% |
| CN1C(=O)[C@H]2c3c1cccc3[C@@]13NC(=O)O[C@H]1[C@H](CCC3(C)C)C2(C)C | 87.2% |
| CN1CCN(c2ccc3cc(-c4nc5ccccc5[nH]4)c(=O)oc3c2)CC1 | 119% |
| Cc1ccc(Cn2c(-c3nonc3N)nc3ccccc32)cc1 | 90.4% |
| CCc1cccc(C)c1NC(=O)c1sc2nc3c(cc2c1N)C(=O)CCC3 | 51.5% |
| COc1cc(-c2cc(/C=C3\CCCCC3=O)[nH]n2)cc(OC)c1OC | 112% |
| FC(F)(F)c1cccc(-n2nnc3cnc(Nc4ccc(N5CCCCC5)cc4)nc32)c1 | 97.2% |
| Cc1ccc(OCCn2c(C)nn(-c3ccc(Cl)cc3)c2=O)cc1 | 131% |
| CN1CCN(CCCOc2ccc3nc(Nc4ccc(C(F)(F)F)c(Cl)c4)ccc3c2)CC1 | 18.9% |
| COc1cc(Cn2c(SCC(=O)Nc3cc(OC)c(OC)c(OC)c3)nc3ccccc3c2=O)cc(OC)c1OC | 67.9% |
| c1ccc(CCn2nnc3c(Nc4ccc(N5CCOCC5)cc4)ncnc32)cc1 | 121% |
| CCCC1OC(c2ccc(C(C)C)cc2)OCC1CC (stereo unspecified) | 97.1% |
| Oc1ccc(N=Cc2ccccc2)cc1 | 108% |
| COc1cccc(NC(=O)c2sc3nc4c(cc3c2N)CCCC4)c1 | 55.7% |
| Cn1cc(C=O)c2ccccc21 | 102% |
| O=C1CCCCN1CCCCC#Cc1ccccc1C#Cc1ccc([N+](=O)[O-])cc1 | 80.6% |
| O=C(c1ccncc1)N1N=C(c2ccc(Cl)cc2)CC1c1c[nH]c2ccccc12 (stereo unspecified) | 107% |
| Cc1cc2c(c(=O)o1)C(c1ccc(OC(=O)N3CCOCC3)cc1)C(C#N)=C(N)O2 (stereo unspecified) | 95.6% |

tested on: ACHN renal; assay: as above; settings: 10 µM unless noted

| SMILES | growth |
| --- | --- |
| CC1(C)OC2COC3(C(=O)O)OC(C)(C)OC3C2O1 (stereo unspecified) | 94.4% |
| Cc1ccc(Cn2c(-c3cccs3)nc3ccccc32)cc1 | 86.4% |
| COc1cc2c(cc1OC)C1(C)N(CC2)C(=O)OC1(C)C (stereo unspecified) | 107% |
| Cc1cc(-c2ccccc2)c(C)n1Cc1ccc(Cl)cc1 | 54.8% |
| CCN(Cc1ccccc1)c1ccc(SC#N)cc1 | 63.5% |
| O=C1Nc2ccc(Br)cc2C1=N/C=c1\[nH]c(=O)/c(=C/c2ccc(Cl)cc2)s1 | 90.8% |
| COc1ccc(-c2nc(-c3ccccc3)c(-c3ccccc3)n2C2CC2)cc1OC1CCCCC1 | 53.8% |
| CC(=O)Nc1ccc(S(=O)(=O)N2C(=O)CCC2C(=O)Nc2ccccc2)cc1 (stereo unspecified) | 30.4% |
| COc1cc(CNC(=O)CCSc2nc3ccccc3c(=O)n2Cc2cc(OC)c(OC)c(OC)c2)cc(OC)c1OC | 48.9% |
| O=C(CN1CCN(c2cc3c(cc2F)c(=O)c(C(=O)O)cn3C2CC2)CC1)Nc1ccc(C(=O)/C=C/c2ccccc2)cc1 | 40.1% |
| CC(C)N(Cc1ccc(CN(C(=O)CCl)C(C)C)cc1)C(=O)CCl | 5.84% (active) |
| COc1ccc(/C=C/c2cc(N3CCOCC3)c3cc(F)c(F)cc3n2)cc1OC | 26.4% |
| COc1cccc(-n2cc(-c3nc(Cl)c4ccccc4n3)nn2)c1 | 112% |
| CCNC(=O)C1CCCN1C(=O)C(CCCN=C(N)N)NC(=O)C(CC(C)C)NC(=O)C(CC(C)C)NC(=O)C(Cc1ccc(O)cc1)NC(=O)C(CO)NC(=O)C(Cc1c[nH]c2ccccc12)NC(=O)C(Cc1cnc[nH]1)NC(=O)C1CCC(=O)N1 (stereo unspecified) | 97% |
| Nc1c(C(=O)Nc2cccc(Cl)c2Cl)sc2nc3c(cc12)C(=O)CCC3 | 98.1% |
| COc1cc(C2C=C(C)N=C3SC(C)=NN32)cc(OC)c1OC (stereo unspecified) | 103% |
| Nc1c(C(=O)Nc2cccc(C(F)(F)F)c2)sc2nc3c(cc12)CCCCCC3 | -35.6% (active) |
| O=Nc1c(-c2c(O)[nH]c3ccc([N+](=O)[O-])cc23)[nH]c2ccc(O)cc12 | -25.8% (active) |
| c1cc(-c2ccc3c(c2)OCO3)n2nccc2n1 | 98.2% |

| SMILES | growth |
| --- | --- |
| Nc1c(C(=O)Nc2cccc([N+](=O)[O-])c2)sc2nc3c(cc12)C(O)CCC3 (stereo unspecified) | 92.1% |
| CCn1cc(C(=O)O)c(=O)c2cc(F)c(N3CCN(S(=O)(=O)c4ccc(Cl)cc4Cl)CC3)cc21 | -54.6% (active) |
| CN1C(=O)[C@H]2c3c1cccc3[C@@]13NC(=O)O[C@H]1[C@H](CCC3(C)C)C2(C)C | 94.2% |
| CN1CCN(c2ccc3cc(-c4nc5ccccc5[nH]4)c(=O)oc3c2)CC1 | 89.3% |
| Cc1ccc(Cn2c(-c3nonc3N)nc3ccccc32)cc1 | 92.3% |
| CCc1cccc(C)c1NC(=O)c1sc2nc3c(cc2c1N)C(=O)CCC3 | 51.9% |
| COc1cc(-c2cc(/C=C3\CCCCC3=O)[nH]n2)cc(OC)c1OC | 98.7% |
| FC(F)(F)c1cccc(-n2nnc3cnc(Nc4ccc(N5CCCCC5)cc4)nc32)c1 | 56% |
| Cc1ccc(OCCn2c(C)nn(-c3ccc(Cl)cc3)c2=O)cc1 | 103% |
| CN1CCN(CCCOc2ccc3nc(Nc4ccc(C(F)(F)F)c(Cl)c4)ccc3c2)CC1 | 3.12% (active) |
| COc1cc(Cn2c(SCC(=O)Nc3cc(OC)c(OC)c(OC)c3)nc3ccccc3c2=O)cc(OC)c1OC | 33.4% |
| c1ccc(CCn2nnc3c(Nc4ccc(N5CCOCC5)cc4)ncnc32)cc1 | 104% |
| CCCC1OC(c2ccc(C(C)C)cc2)OCC1CC (stereo unspecified) | 99.5% |
| Oc1ccc(N=Cc2ccccc2)cc1 | 57.3% |
| COc1cccc(NC(=O)c2sc3nc4c(cc3c2N)CCCC4)c1 | 44.2% |
| Cn1cc(C=O)c2ccccc21 | 93.5% |
| O=C1CCCCN1CCCCC#Cc1ccccc1C#Cc1ccc([N+](=O)[O-])cc1 | 34% |
| O=C(c1ccncc1)N1N=C(c2ccc(Cl)cc2)CC1c1c[nH]c2ccccc12 (stereo unspecified) | 94.8% |
| Cc1cc2c(c(=O)o1)C(c1ccc(OC(=O)N3CCOCC3)cc1)C(C#N)=C(N)O2 (stereo unspecified) | 102% |
